The record followed here is PubChem BioAssay AID493220 (National Center for Advancing Translational Sciences (NCATS), 2011).

The assay concerns the target Polyunsaturated fatty acid lipoxygenase ALOX15 (Homo sapiens) (UniProt P16050). Kind of assay: Inhibitors of 12-hLO (12-human lipoxygenase): 15hLO-1 Cuvette-Based Inhibition Counterscreen Assay for 12hLO Followup Compounds. As to conditions: purified 15hLO-1, UV 234 nm product formation. As for the experimental part: Human lipoxygenase 15hLO-1 is a member of the closely related lipoxygenase family of enzymes which catalyze the site-specific oxidation of arachidonic acid to various hormone precursor molecules and as such is a candidate for drug development in a variety of disease areas, such as cancer and inflammation. The enzyme activity of 15hLO-1 was determined by a direct measurement of product formation by monitoring the absorbance at 234 nm in a 2 mL cuvette. IC50 values of inhibitors were obtained by measuring the enzymatic rate at a variety of concentrations (Carroll et al, Segraves et al). A purified preparation of human 15hLO-1 was supplied by Professor Ted Holman, University of California, Santa Cruz. This assay was run against 12hLO followup compounds with the goal of identifying selective 12hLO inhibitors. Assay Provider: Holman, T.R., University of California, Santa Cruz Screening Center PI: Austin, Christopher P. Screening Center: NIH Chemical Genomics Center
For control experiments, 2 mL of substrate buffer (10 uM arachidonic acid / 25 mM HEPES / 0.01% (v/v) Triton X-100, pH 8.0) was aliquoted in a cuvette with a magnetic stir bar. After equilibrium was ensured, an aliquot of inhibitor solvent was added (DMSO), and equilibrium was once again assured. […] 3; No change in absorbance ensured. […] 5; No change in absorbance ensured. […]
A general note: Counterscreens check selectivity or assay interference.

Inconclusive results are not listed. Calls of active or inactive are those of the source. Calls come from the whole dose curve.

Polyunsaturated fatty acid lipoxygenase ALOX15 (Homo sapiens), sequence (P16050 whole entry, looked up): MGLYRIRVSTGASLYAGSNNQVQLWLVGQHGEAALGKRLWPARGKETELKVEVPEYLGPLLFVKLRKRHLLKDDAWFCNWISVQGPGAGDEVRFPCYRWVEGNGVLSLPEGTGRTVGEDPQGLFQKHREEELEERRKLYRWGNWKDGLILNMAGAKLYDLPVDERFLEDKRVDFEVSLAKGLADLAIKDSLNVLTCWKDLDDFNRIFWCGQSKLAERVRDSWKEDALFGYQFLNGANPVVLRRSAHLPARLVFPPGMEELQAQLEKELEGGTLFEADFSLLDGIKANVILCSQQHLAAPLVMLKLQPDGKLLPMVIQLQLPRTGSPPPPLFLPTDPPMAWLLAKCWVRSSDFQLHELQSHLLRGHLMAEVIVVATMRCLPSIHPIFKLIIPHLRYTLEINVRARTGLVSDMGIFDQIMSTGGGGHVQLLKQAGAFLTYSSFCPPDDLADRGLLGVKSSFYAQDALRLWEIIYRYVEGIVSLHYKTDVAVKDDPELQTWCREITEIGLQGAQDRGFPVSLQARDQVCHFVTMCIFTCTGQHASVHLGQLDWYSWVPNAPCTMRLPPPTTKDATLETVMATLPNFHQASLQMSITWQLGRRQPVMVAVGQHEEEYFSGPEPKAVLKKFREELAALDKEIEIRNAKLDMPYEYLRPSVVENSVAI

In the case of `CC(Oc1ccc(Cl)cc1Cl)C(=O)Nc1ccc(S(=O)(=O)Nc2cnc3ccccc3n2)cc1` (stereo unspecified), the Potency is 30.8 µM (active).
